Results filed as inconclusive are left out. Active and inactive are the calls of the source. Unless noted, calls come from the whole dose curve; as a rule, active = well fitted curve in the direction sought with a large enough effect in the repeat runs; inconclusive = weak or mixed curves; inactive = no such curve, though single readings can be large; an effect the other way counts as inactive or inconclusive.
What was measured:
[1] = qHTS assay to identify small molecule agonists of the peroxisome proliferator-activated receptor delta (PPARd) signaling pathway - cell viability counter screen (AID 743211); note: nearly all actives have a fitted effect of over 55% in size
Method in brief: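 qHTS cell viability: PPARd-bla HEK293H; 17 h cpd, 37C; CellTiter-Glo, luminescence at 30 min RT.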

[2] = target: Peroxisome proliferator-activated receptor delta (Homo sapiens) (UniProt Q03181); experiment: qHTS assay to identify small molecule agonists of the peroxisome proliferator-activated receptor delta (PPARd) signaling pathway (AID 743212; calls by dose curve; note: potency is the fitted concentration of half-maximal effect)
Sequence of Peroxisome proliferator-activated receptor delta (Homo sapiens) (Q03181 whole entry, looked up): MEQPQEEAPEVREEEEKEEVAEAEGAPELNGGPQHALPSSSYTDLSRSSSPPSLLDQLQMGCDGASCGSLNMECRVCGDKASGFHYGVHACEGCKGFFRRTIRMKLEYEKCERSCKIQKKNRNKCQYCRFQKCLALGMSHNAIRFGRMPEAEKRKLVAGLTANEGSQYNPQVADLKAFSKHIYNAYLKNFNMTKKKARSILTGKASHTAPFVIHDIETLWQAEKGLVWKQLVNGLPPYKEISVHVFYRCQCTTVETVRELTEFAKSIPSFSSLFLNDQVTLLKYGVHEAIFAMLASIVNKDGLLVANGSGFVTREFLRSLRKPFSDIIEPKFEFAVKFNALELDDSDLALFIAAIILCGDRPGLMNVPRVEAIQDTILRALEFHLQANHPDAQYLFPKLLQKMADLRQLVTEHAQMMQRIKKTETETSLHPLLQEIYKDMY
Method in brief: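 Steps: seed PPARd-bla HEK293H cells; incubate 5 h, 37 C, 5% CO2; add compounds in DMSO; incubate, 37 C; add LiveBLAzer B/G FRET substrate; hold 2 h at room temperature; measure fluorescence.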

[3] = qHTS assay to identify small molecule antagonists of the peroxisome proliferator-activated receptor delta (PPARd) signaling pathway - cell viability counter screen (AID 743213); note: nearly all actives have a fitted effect of over 50% in size
Method in brief: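 In this counter screen, HEK293H cells carrying a UAS-beta-lactamase reporter are co-treated with test compounds and 300 nM L165041 (final) for 17 h at 37 C; cell viability is quantified by CellTiter-Glo luminescence.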

[4] = qHTS assay to identify small molecule agonists of the farnesoid-X-receptor (FXR) signaling pathway - cell viability counter screen (AID 743218); note: nearly all actives have a fitted effect of over 45% in size
Method in brief: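 Luminescence from CellTiter-Glo, read after 30 min at RT, reports viability of GeneBLAzer FXR-UAS-bla HEK 293T cells treated 16 h with compounds in the wells used for the beta-lactamase reporter.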

[5] = target: Vitamin D3 receptor (Homo sapiens) (UniProt P11473); experiment: qHTS assay to identify small molecule agonists of the vitamin D receptor (VDR) signaling pathway (AID 743222; calls by dose curve)
Sequence of Vitamin D3 receptor (Homo sapiens) (P11473 whole entry, looked up): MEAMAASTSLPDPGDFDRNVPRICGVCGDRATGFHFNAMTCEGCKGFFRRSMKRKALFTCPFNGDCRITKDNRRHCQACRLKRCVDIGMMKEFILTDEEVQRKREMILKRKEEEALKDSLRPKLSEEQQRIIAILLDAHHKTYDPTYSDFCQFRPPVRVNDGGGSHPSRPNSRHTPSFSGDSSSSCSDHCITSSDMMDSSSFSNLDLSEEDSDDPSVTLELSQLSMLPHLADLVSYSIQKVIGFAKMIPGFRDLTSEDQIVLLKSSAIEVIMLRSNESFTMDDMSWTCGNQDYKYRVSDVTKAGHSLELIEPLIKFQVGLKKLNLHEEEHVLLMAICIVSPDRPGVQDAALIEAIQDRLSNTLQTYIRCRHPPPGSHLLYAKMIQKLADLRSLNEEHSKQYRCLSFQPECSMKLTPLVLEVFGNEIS
Method in brief: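 Beta-lactamase reporter readout (LiveBLAzer B/G FRET, 2 h RT) in VDR-bla cells after 16 h compound treatment at 37C, 5% CO2; cells pre-incubated 4 h before pin transfer of DMSO solutions.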

[6] = target: Vitamin D3 receptor (Homo sapiens) (UniProt P11473); experiment: qHTS assay to identify small molecule antagonists of the vitamin D receptor (VDR) signaling pathway (AID 743223; active = well fitted inhibition curve with a large enough effect in the signal ratio in the repeat runs, not every such curve was filed as active; the % refers to the signal ratio)
Method in brief: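 Reporter line VDR-bla; stimulus 1alpha,25-(OH)2 vitamin D3, 3 nM final; compound co-addition, 16 h 37C/5% CO2; LiveBLAzer B/G substrate 2 h RT; fluorescence intensity.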

[7] = qHTS assay to identify small molecule agonists of the vitamin D receptor (VDR) signaling pathway - cell viability counter screen (AID 743224); note: series mostly up to about 63 µM; nearly all actives have a fitted effect of over 50% in size
Method in brief: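 Cytotoxicity counter screen: VDR-bla cells, 16 h compound exposure at 37C, 5% CO2; CellTiter-Glo luminescence, 30 min RT, same wells as bla read.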

[8] = qHTS assay to identify small molecule antagonists of the vitamin D receptor (VDR) signaling pathway - cell viability counter screen (AID 743225); note: nearly all actives have a fitted effect of over 50% in size
Method in brief: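 Parallel cytotoxicity test: VDR-UAS-bla HEK 293T, 3 nM (final) 1-alpha,25-dihydroxyvitamin D3 with test compound, 16 h, 37C. Endpoint is CellTiter-Glo luminescence in the same wells.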

[9] = qHTS assay to identify small molecule agonists of the NFkB signaling pathway (AID 1159509; active = well fitted curve in the direction sought with a large enough effect in the signal ratio in the repeat runs, not every such curve was filed as active; the % refers to the signal ratio; note: series mostly up to about 61 µM)
Method in brief: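 Readout: FRET fluorescence, 405 nm excitation, 460/530 nm emission; beta-lactamase expression disrupts FRET. Cells: ME-180 stably carrying NF-kB-driven bla reporter. Compound exposure 5 hr, 37 C, 5% CO2.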

[10] = qHTS assay to identify small molecule agonists of the NFkB signaling pathway - cell viability counter screen (AID 1159515; calls by dose curve; note: series mostly up to about 61 µM; nearly all actives have a fitted effect of over 55% in size)
Method in brief: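 ME-180 NFkB-bla cells, 2,000/well; overnight attach; compound 5 hr, 37 C/5% CO2; LiveBLAzer substrate 1.5 hr RT; then CellTiter-Glo in same wells, 30 min RT, luminescence read.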

[11] = qHTS assay to identify small molecule agonists of the endoplasmic reticulum stress response signaling pathway (AID 1159516; active = well fitted activation curve with a large enough effect in the signal ratio in the repeat runs, not every such curve was filed as active; the % refers to the signal ratio)
Method in brief: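 HeLa ESRE-bla reporter line; cpd 5 h, 37 C/5% CO2; LiveBLAzer B/G FRET substrate 2 h RT; ex 405, em 460/530 nm.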

[12] = qHTS assay to identify small molecule agonists of the endoplasmic reticulum stress response signaling pathway - cell viability counter screen (AID 1159517; calls by dose curve;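 note: HeLa cells carrying an ER stress response element beta-lactamase reporter; series mostly up to about 61 µM; nearly all actives have a fitted effect of over 50% in size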)
Method in brief: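 After overnight attachment, ESRE-bla HeLa cells were treated with Tox21 library compounds for 5 hr. CellTiter-Glo luminescence, read 30 min post-addition at room temperature, reported viability.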

[13] = qHTS assay to identify small molecule antagonists of the retinoid-related orphan receptor gamma (ROR-gamma) signaling pathway - cell viability counter screen (AID 1159520); note: nearly all actives have a fitted effect of over 50% in size
Method in brief: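 Cytotoxicity was read from cellular ATP (CellTiter-Glo luminescence) after 16 hr at 37 C with 1 uM doxycycline induction. The inducer was added 2 hr after compound transfer to Tet-on ROR gamma CHO cells.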

[14] = target: Nuclear receptor ROR-gamma (Homo sapiens) (UniProt P51449); experiment: qHTS assay to identify small molecule antagonists of the retinoid-related orphan receptor gamma (ROR-gamma) signaling pathway (AID 1159521)
Method in brief: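 Decreased RORE-driven luciferase luminescence indicates antagonism. Tet-on RORγ CHO cells received compound, then 1 uM final doxycycline 2 h later; signal read after 16 h incubation.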

[15] = qHTS assay to identify small molecule agonists of the AP-1 signaling pathway - cell viability counter screen (AID 1159525; calls by dose curve; note: nearly all actives have a fitted effect of over 55% in size)
Method in brief: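 Intracellular ATP by Cell Titer Glo luminescence (30 min, RT) in the same ME-180 AP-1-bla wells after the 5 h compound exposure at 37 °C. Normalised to tetra n-octyl ammonium bromide and DMSO controls.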

[16] = qHTS assay to identify small molecule agonists of the AP-1 signaling pathway (AID 1159526; calls by dose curve)
[17] = target: Bile acid receptor (Homo sapiens) (UniProt Q96RI1); experiment: qHTS assay to identify small molecule antagonists of the farnesoid-X-receptor (FXR) signaling pathway (AID 743217; active = well fitted inhibition curve with a large enough effect in the signal ratio in the repeat runs, not every such curve was filed as active; the % refers to the signal ratio)
Sequence of Bile acid receptor (Homo sapiens) (Q96RI1 whole entry, looked up): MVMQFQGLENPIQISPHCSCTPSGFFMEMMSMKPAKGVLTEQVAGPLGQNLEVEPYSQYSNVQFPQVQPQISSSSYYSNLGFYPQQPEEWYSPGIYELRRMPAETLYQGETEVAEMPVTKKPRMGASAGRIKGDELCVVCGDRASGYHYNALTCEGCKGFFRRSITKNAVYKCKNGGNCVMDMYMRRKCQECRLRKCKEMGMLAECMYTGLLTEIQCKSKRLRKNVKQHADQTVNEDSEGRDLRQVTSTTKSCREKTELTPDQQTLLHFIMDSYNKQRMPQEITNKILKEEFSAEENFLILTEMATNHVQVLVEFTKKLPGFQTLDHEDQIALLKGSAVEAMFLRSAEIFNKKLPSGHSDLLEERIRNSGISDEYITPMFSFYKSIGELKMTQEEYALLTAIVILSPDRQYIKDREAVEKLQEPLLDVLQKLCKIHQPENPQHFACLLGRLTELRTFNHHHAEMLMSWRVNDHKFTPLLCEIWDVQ
Method in brief: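 Read-out: beta-lactamase FRET fluorescence (LiveBLAzer B/G substrate, 2 h, room temperature) in GeneBLAzer FXR-UAS-bla HEK 293T cells. Compounds were co-dosed with 50 uM chenodeoxycholic acid (final) and incubated 16 h at 37 °C.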

[18] = target: Bile acid receptor (Homo sapiens) (UniProt Q96RI1); experiment: qHTS assay to identify small molecule agonists of the farnesoid-X-receptor (FXR) signaling pathway (AID 743220; active = well fitted activation curve with a large enough effect in the signal ratio in the repeat runs, not every such curve was filed as active; the % refers to the signal ratio)
Method in brief: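 FXR-UAS-bla HEK 293T cells carrying a UAS-driven beta-lactamase reporter were plated for 5 h at 37C/5% CO2, then exposed to DMSO-dissolved Tox21 10K compounds for 16 h at 37C. A LiveBLAzer B/G FRET substrate was loaded for 2 h at room temperature before fluorescence reading.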

[19] = qHTS assay to identify small molecule antagonists of the farnesoid-X-receptor (FXR) signaling pathway - cell viability counter screen (AID 743221; active = well fitted cell-killing curve with a large enough effect in the repeat runs, not every such curve was filed as active; note: nearly all actives have a fitted effect of over 50% in size)
Method in brief: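 After a 5 h settling period, FXR-bla HEK 293T cells receive compound and chenodeoxycholic acid (50 uM final) and incubate 16 h at 37 C; CellTiter-Glo luminescence, read after 30 min at room temperature, reports cell viability.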

[20] = target: Peroxisome proliferator-activated receptor delta (Homo sapiens) (UniProt Q03181); experiment: qHTS assay to identify small molecule antagonists of the peroxisome proliferator-activated receptor delta (PPARd) signaling pathway (AID 743215; active = well fitted inhibition curve with a large enough effect in the signal ratio in the repeat runs, not every such curve was filed as active; the % refers to the signal ratio;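 note: cells stimulated with agonist L165041 at 300 nM final during compound exposure; series mostly up to about 62 µM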)
Method in brief: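 HEK293H GeneBLAzer PPARd UAS-bla reporter cells; cpd + L165041 300 nM final, 17 h 37 C; LiveBLAzer B/G FRET substrate 2 h RT; fluorescence intensity read-out. Antagonist mode.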

Measured: Potency

N[C@H](Cc1c[nH]c2ccccc12)C(=O)O
inactive: [1] | [2] | [3] | [4] | [5] | [6] | [7] | [8] | [9] | [10] | [11] | [12] | [13] | [14] | [15] | [16]

CC(C)OC(=O)COc1ccc(Cl)cc1Cl
inactive: [1] | [2] | [3] | [17] | [4] | [18] | [7] | [8] | [9] | [10] | [11] | [12] | [13] | [14] | [15] | [16]

C[C@]12CC[C@@H]3c4ccc(O)cc4CC[C@H]3[C@@H]1C[C@@H](O)[C@@H]2O
inactive: [1] | [2] | [3] | [4] | [19] | [5] | [6] | [7] | [8] | [10] | [11] | [12] | [13] | [14] | [15] | [16]

CCCCCCC=O
inactive: [1] | [2] | [3] | [4] | [19] | [5] | [6] | [7] | [8] | [10] | [11] | [12] | [13] | [14] | [15] | [16]

COc1ccc(N)c(C)c1
inactive: [1] | [2] | [3] | [20] | [17] | [4] | [18] | [19] | [5] | [6] | [7] | [8] | [10] | [11] | [12] | [13] | [14] | [15] | [16]

CCCCCCCCCCO
inactive: [1] | [3] | [17] | [4] | [18] | [19] | [5] | [7] | [8] | [10] | [11] | [12] | [13] | [14] | [15] | [16]

CCCCOC(=O)c1ccc(N)cc1
inactive: [1] | [2] | [3] | [4] | [5] | [6] | [7] | [8] | [10] | [11] | [12] | [13] | [14] | [15] | [16]

CC1(C)NC(=O)NC1=O
inactive: [1] | [2] | [3] | [20] | [4] | [5] | [6] | [7] | [8] | [10] | [11] | [12] | [13] | [14] | [15] | [16]

O=C(O)Cn1c(=O)n(Cc2ccc(Br)cc2F)c(=O)c2ccc(Cl)cc21
inactive: [1] | [3] | [17] | [4] | [18] | [5] | [7] | [8] | [10] | [11] | [12] | [13] | [14] | [15] | [16]

O=C1CCCC1
inactive: [1] | [3] | [4] | [19] | [5] | [6] | [7] | [8] | [10] | [11] | [12] | [13] | [14] | [15] | [16]

CC(C)(Oc1ccc(CCNC(=O)c2ccc(Cl)cc2)cc1)C(=O)O
inactive: [1] | [3] | [17] | [4] | [18] | [19] | [5] | [6] | [7] | [8] | [10] | [11] | [12] | [13] | [14] | [15] | [16]
active: [2] 38.9 µM

COc1ccc(CCC(C)=O)cc1
inactive: [1] | [2] | [3] | [17] | [4] | [18] | [5] | [6] | [7] | [8] | [10] | [11] | [12] | [13] | [14] | [15] | [16]

Nc1nc(N)nc(-c2ccccc2)n1
inactive: [1] | [2] | [3] | [4] | [19] | [7] | [8] | [10] | [11] | [12] | [13] | [14] | [15] | [16]

CN(C)CCOC(=O)COc1ccc(Cl)cc1
inactive: [1] | [2] | [3] | [20] | [4] | [19] | [5] | [6] | [7] | [8] | [10] | [11] | [12] | [13] | [14] | [15] | [16]

CN1C(=O)CC[C@H]1c1cccnc1
inactive: [1] | [3] | [4] | [7] | [8] | [10] | [11] | [12] | [13] | [14] | [15] | [16]

CC(=O)OC1CC(C)OC(C)O1 (stereo unspecified)
inactive: [1] | [2] | [3] | [20] | [17] | [4] | [18] | [7] | [8] | [10] | [11] | [12] | [13] | [14] | [15] | [16]

CC(=O)Oc1ccc(C)cc1
inactive: [1] | [2] | [3] | [20] | [4] | [7] | [8] | [10] | [11] | [12] | [13] | [14] | [15] | [16]

CSc1ccc(Cl)cc1
inactive: [1] | [2] | [3] | [17] | [4] | [18] | [19] | [5] | [6] | [7] | [8] | [10] | [11] | [12] | [13] | [14] | [15] | [16]

Source: PubChem BioAssay (Tox21)
